This passage reports AC50 and activity, negative = inhibition results from PubChem BioAssay AID1851 (National Center for Advancing Translational Sciences (NCATS), 2009).

Several values for one entry are separate records, joined by “and”; a condition that tells them apart may be missing. Equal entries are not always repeated. Among all 16,000 compounds or so, about 5,700 (36%) were called active. Inconclusive results (about 24%) are left out. The list shows a part of the results. Values without a mark were called inactive. The call rests on the fitted dose curve; in most records, active means well fitted curve in the direction sought with a large enough effect; inconclusive means small, poorly fitted or top-dose-only effect, or effect the other way; inactive means no such curve, though single readings can be large or run the other way.
On the % scale 0 is the no-effect control and ±100 the full control effect.

For this assay, the target named is Cytochrome P450 1A2 (Homo sapiens) (UniProt P05177). The experiment in a line: Cytochrome panel assay with activity outcomes. The settings on record: recombinant CYP, pro-luciferin dealkylation, luminescence, p450-cyp1a2; series mostly up to 57.1 µM.
Chain of Cytochrome P450 1A2 (Homo sapiens) (P05177 whole entry, looked up): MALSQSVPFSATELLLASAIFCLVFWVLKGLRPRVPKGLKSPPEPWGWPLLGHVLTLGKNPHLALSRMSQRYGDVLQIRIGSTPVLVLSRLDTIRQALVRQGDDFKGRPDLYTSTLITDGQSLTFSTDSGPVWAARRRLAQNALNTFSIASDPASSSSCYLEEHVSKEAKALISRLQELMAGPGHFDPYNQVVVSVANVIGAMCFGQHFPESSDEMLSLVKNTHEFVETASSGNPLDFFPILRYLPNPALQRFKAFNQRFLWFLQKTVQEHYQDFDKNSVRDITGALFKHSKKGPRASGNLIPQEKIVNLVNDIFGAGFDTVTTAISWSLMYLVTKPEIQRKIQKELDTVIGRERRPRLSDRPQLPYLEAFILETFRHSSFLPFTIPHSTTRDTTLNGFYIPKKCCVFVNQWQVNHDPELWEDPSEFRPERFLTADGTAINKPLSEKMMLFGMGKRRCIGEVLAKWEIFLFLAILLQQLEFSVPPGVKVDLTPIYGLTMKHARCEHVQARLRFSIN
Consider `COc1ncc2nc(-c3cccs3)c(=O)n(CCc3ccccc3)c2n1`, for which the AC50 was 1260 nM (active).
For `CC(=O)Nc1sc2c(c1C(N)=O)CCCC2`, the AC50 is 3160 nM (active).
For the compound `Cc1ccccc1C(=O)NC(=S)NCC(=O)c1ccccc1`, the AC50 is 10000 nM (active).
With `Cc1ccc(S(=O)(=O)Oc2cc(N)c3c(n2)CCC3)cc1`, the activity, negative = inhibition is -19.4% [at 2.29 µM].
Consider `CC(C)NNC(=O)c1ccncc1`, for which the AC50 result is “inactive”.
As for `COc1cccc([C@H](O)Cn2cc(-c3cccc(CON=C(C)C)c3)nn2)c1`, the activity, negative = inhibition was -3.64% [at 11.4 µM].
Take `COc1ccc(C(=O)NC(=S)NC(C)(C)C)cc1Br`: the AC50 is 562 nM (active).
Still for that read-out and setting: as for `COc1ccc(/C=C/C(=O)Nc2cc(C(F)(F)F)ccc2Cl)cc1`, the figure is 447 nM (active); as for `COC(=O)CSc1nnc(C)n1-c1cccc(OC)c1`, “inactive”; as for `CC1Cc2ccccc2N1C(=O)Cn1c(=O)cc(O)c2ccccc21` (stereo unspecified), 14100 nM (active).
For `CCNc1ncc2nc(CCc3ccccc3)c(=O)n(CCOC)c2n1`, the half-maximal activity concentration (AC50) is 2000 nM (active).
Turning to `Cc1cc(C)c(S(=O)(=O)NNC(=O)C2CCN(Cc3ccccc3)CC2)c(C)c1`, the AC50 entry is “inactive”.
On the same count and under the same terms, as for `CC(C)NC[C@H](O)c1ccc2ccccc2c1`, the figure is 12600 nM (active); as for `COc1ccc(NC(=O)CSC2=NC(=O)CC(C)=N2)cc1`, “inactive”.
On the same count and under the same terms, as for `O=C(c1csnn1)N1CCC2(CCN(Cc3nccs3)CC2)CC1`, the entry is “inactive”.
As to `COc1cccc(C(=O)N(C)c2nnc(-c3ccncc3)s2)c1`, the half-maximal activity concentration (AC50) is 12600 nM (active).
Regarding `S=C1N[C@H](c2ccccc2)N[C@H](c2ccccc2)S1`, the half-maximal activity concentration (AC50) is 3160 nM (active).
On to `CC(C)(CS)C(=O)N1CCC[C@H]1C(=O)O`, for which the activity, negative = inhibition was 10.1% [at 25.6 µM].
Consider `CCOC(=O)C1CCN(c2c(NCc3ccc(C(=O)NCCC(C)C)cc3)c(=O)c2=O)CC1`, for which the AC50 entry is “inactive”.
Same read-out and setting: as for `COC(=O)[C@@H]1C[C@H]1[C@@H](NC(=O)Oc1ccc(F)cc1)c1ccccc1`, the figure is 3160 nM (active); as for `COc1cccc(-c2ccc3ncnc(NC4CC4)c3c2)c1`, 200 nM (active).
Take `CC(C)c1cccc2nc3c(c([Si](C)(C)C)c12)Cn1c-3cccc1=O`: the AC50 was 15800 nM (active).
Regarding `CC(CCC(=O)O)(c1cc(Br)c(O)c(Br)c1)c1cc(Br)c(O)c(Br)c1`, the activity, negative = inhibition was -17.9% [at 2.29 µM].
For the compound `CC(C)(C)N1C(=O)[C@H]2[C@H]3[C@H](O)[C@H](O)C/C(=N/OC[C@@H](O)COCc4ccco4)[C@H]3CC[C@@H]2C1=O`, the activity, negative = inhibition was -7.06% [at 11.4 µM].
Take `Cn1c(=O)c2[nH]cnc2n(C)c1=O`: the AC50 result was “inactive”.
As to `Cn1c(=O)[nH]c(=O)c2c1nc(CN(Cc1ccccc1)Cc1ccccc1)n2CCN1CCOCC1`, the AC50 entry is “inactive”.
Take `O=c1c(-c2ccc(F)cc2)nc2cnc(N3CCNCC3)nc2n1Cc1ccc(F)cc1`: the half-maximal activity concentration (AC50) was 15800 nM (active).
For `CCC(Sc1ncccc1C(=O)O)C(=O)N1CCOCC1` (stereo unspecified), the AC50 entry is “inactive”.
The same measure, in the same setting: the result for `O=S(=O)(c1ccc(F)cc1)n1ccc(-c2cnc(-c3ccccc3)s2)n1` reads 2240 nM (active); that for `CCOC(=O)c1c(C)n(C)c2ccc(OC)c(NC(=O)CN3CCCCC3)c12`, 15800 nM (active).
On to `CC1(C)C(=O)C(c2ccccc2)=C2CN3C(=O)N(CCc4ccccc4)C(=O)C3(Cc3ccc(C(F)(F)F)cc3)C=C21` (stereo unspecified), for which the AC50 result was “inactive”.
`CNCCCC1c2ccccc2C=Cc2ccccc21`: the AC50 entry was “inactive”.
Still for that read-out and setting: the result for `CCOC(=O)c1c(C)nc2sc3c(=O)n(-c4ccc(OC)cc4)nnc3c2c1-c1ccc(OC)cc1` reads “inactive”.
As to `CC1(C)CC2(CCO1)OC(=O)CC2C(=O)NCCc1ccccc1` (stereo unspecified), the AC50 entry was “inactive”.
Take `COc1ccc(NC(=O)c2ccc(C(=O)c3cc(OC)ccc3OC)cc2)cc1`: the AC50 result is “inactive”.
The same measure, in the same setting: the result for `CC(N)=NCCCC[C@H](N)C(=O)O` reads “inactive”; that for `Cn1nc(C(=O)NC2CCCCC2)c2ccccc2c1=O`, 12600 nM (active).
Same read-out and setting: as for `Cc1cc(C)nc(Nc2n[nH]c(COc3cccc4ccccc34)n2)n1`, the figure is 15800 nM (active); as for `COc1ccc(-n2c(=O)c(-c3ccc(F)cc3)nc3cncnc32)cc1`, “inactive”.
On the same count and under the same terms, as for `Cc1nc(SCC(=O)Nc2c(C)n(C)n(-c3ccccc3)c2=O)nc(C)c1C`, the entry is “inactive”; as for `CC(C)(C)c1ccc(COC(=O)CNC(=O)CNC(=O)Cc2ccccc2)cc1`, “inactive”; as for `S=C(S)NCCCn1ccnc1`, 3160 nM (active).
Turning to `CC(C)NC(=O)N1CC2(CCN(C(=O)c3ccncc3)CC2)C1`, the AC50 entry was “inactive”.
The same measure, in the same setting: as for `COc1ccccc1-c1nc(NCc2cccs2)c2ccccc2n1`, the figure is 631 nM (active).
The same measure, in the same setting: the result for `NS(=O)(=O)c1ccc(N=Nc2cc3ccccc3c(C(=O)O)c2O)cc1` reads 1000 nM (active); that for `CC(C)COC[C@H](CN(Cc1ccccc1)c1ccccc1)N1CCCC1`, “inactive”; that for `O=c1c2ccccc2sc2c(CO)ccc(NCCN3CCCCC3)c12`, 1580 nM (active).
For the compound `CCC1(C)CC(CCNS(=O)(=O)c2ccc(C)cc2)(c2ccc(C)cc2)CCO1` (stereo unspecified), the AC50 result is “inactive”.
The same measure, in the same setting: the result for `CS(=O)(=O)Nc1cccc(-c2nc(Nc3ccncc3)c3ccccc3n2)c1` reads 631 nM (active); that for `O=C1CCCCC(=O)c2ccccc2N1`, “inactive”; that for `O=C(c1csnn1)N1CCC2(CC1)CCN(c1ccncc1)CC2`, “inactive”.
On the same count and under the same terms, the result for `Cc1ccc(N=Nc2c(=O)[nH]n3c(C)cc(C)nc23)cc1` reads 12600 nM (active); that for `Cc1nc(-c2cccnc2)sc1C(N)=O`, 14100 nM (active).
For `COC(=O)c1ccc(-n2cncn2)c(F)c1`, the AC50 was 708 nM (active).
Same read-out and setting: the result for `Cc1ccc(C)c(S(=O)(=O)N2CCC(c3nc4c(nnn4Cc4ccc(F)cc4)c(=O)[nH]3)CC2)c1` reads “inactive”.
In the case of `CC(=O)NCCNc1nc(-c2cccc(NS(C)(=O)=O)c2)nc2ccccc12`, the concentration at half-maximal activity (AC50) was 15800 nM (active).
Still for that read-out and setting: as for `O=S(=O)(c1ccccc1)N1CCC[C@@]2(CCN(Cc3nccs3)C2)C1`, the figure is 15800 nM (active); as for `CC(=O)Nc1cccc(C(=O)OCc2ccc(C(=O)Oc3ccc(Cl)cc3)cc2)c1`, “inactive”.
As to `CN(C)Cc1ccccc1-c1cc(NC2CC2)ncn1`, the concentration at half-maximal activity (AC50) is 12600 nM (active).
Turning to `CCc1c(C(=O)O)[nH]c2ccc(Br)cc12`, the concentration at half-maximal activity (AC50) is 5010 nM (active).
On to `Cc1ccc(S(=O)(=O)/N=C2/NC(=O)/C(=C/c3cccnc3)S2)cc1`, for which the AC50 entry was “inactive”.
Regarding `COc1cc(NC(=S)Nc2ccc(S(=O)(=O)N3CCOCC3)cc2)cc(OC)c1OC`, the AC50 was 2510 nM (active).
The same measure, in the same setting: as for `Cc1ccc(C)c(-c2nn(-c3cc(N4CCN(CCO)CC4)ccc3[N+](=O)[O-])c(=O)c3ccccc23)c1`, the entry is “inactive”.
In the case of `Cc1noc(NS(=O)(=O)c2cccc3c(N(C)C)cccc23)c1C`, the AC50 entry was “inactive”.
On the same count and under the same terms, as for `Cc1ccc(-c2c3c(nc4sc(C(N)=O)c(N)c24)CCC3)cc1`, the figure is 3550 nM (active).
On to `Cc1ccc(OCCNC(=O)c2cncc(Br)c2)cc1C`, for which the concentration at half-maximal activity (AC50) is 14100 nM (active).
Turning to `CCC1C(=O)N=C(SCC(=O)Nc2ccc(C(=O)OC)cc2)NC1=O` (stereo unspecified), the AC50 is 15800 nM (active).
As to `Cc1ccc(C(=O)O[C@@H](C(=O)O)[C@@H](OC(=O)c2ccc(C)cc2)C(=O)O)cc1` (tested in a mixture with another compound), the AC50 result was “inactive”.
Take `O=C(O)c1cccnc1`: the activity, negative = inhibition was -3.39% [at 25.6 µM].
For `COC(=O)c1c(-c2cc(OC)c(OC)c(OC)c2)c2ccc(OCc3ccccn3)cc2c(=O)n1-c1ccc(N)cc1`, the AC50 entry was “inactive”.
Take `C/C(CCN1CCCCc2nc(C)c(C)cc21)=N\OC[C@@H](O)[C@@H]1O[C@@H]2OC(C)(C)O[C@@H]2[C@H]1O`: the activity, negative = inhibition was -3.55% [at 11.4 µM].
Consider `C[N+]1(C)CCC[C@@H](OC(=O)C(O)(c2ccccc2)c2ccccc2)C1`, for which the AC50 result is “inactive”.
Still for that read-out and setting: as for `COc1ccc(CCN(C)CCC(=O)Nc2c(C)cc(C)cc2C)cc1OC`, the entry is “inactive”.
In the case of `CO[C@@H]1COC(=O)C/C=C\[C@H](C)[C@@H](NS(=O)(=O)c2ccc(C)cc2)COC(=O)C/C=C\[C@@H]1C`, the activity, negative = inhibition is -5.33% [at 11.4 µM] and -2.04% [at 11.4 µM].
As to `COc1cccc(N2CCN(C(=O)Nc3ccc4c(c3)NC(=O)CO4)CC2)c1`, the AC50 result was “inactive”.
With `Nc1nc(=S)[nH]c2c1C1(CCCC1)Cc1ccccc1-2`, the AC50 was 891 nM (active).
The same measure, in the same setting: as for `N[C@@H](CO)C(=O)NNCc1ccc(O)c(O)c1O`, the entry is “inactive”; as for `CCOc1ccc(-n2c(N)c(C(=O)NCc3cccnc3)sc2=S)cc1`, “inactive”; as for `COc1ccc(S(=O)(=O)N2CCN(CC(=O)Nc3cc(OC)cc(OC)c3)CC2)cc1`, 22400 nM (active).
Still for that read-out and setting: as for `COc1ccc(OCc2nnc(SCC(=O)N3c4ccccc4Sc4ccc(Cl)cc43)o2)cc1`, the entry is “inactive”.
Consider `CCCNC(=O)OC[C@@H]1O[C@H](CCO/N=C(\C)CCN2CCCc3nc(C)c(C)cc32)C=C[C@@H]1Oc1ccc(OC)cc1`, for which the activity, negative = inhibition was 0.587% [at 11.4 µM].
On to `CC(C)CCOc1ccc(NC(=O)C2OC3OC(C)(C)OC3C3OC(C)(C)OC23)cc1` (stereo unspecified), for which the AC50 entry was “inactive”.
Same read-out and setting: the result for `O=C1Oc2ccccc2C2(O)C3CCCCCC3C12` (stereo unspecified) reads “inactive”; that for `Cc1nn(-c2ccccc2)c(N2CCCCC2)c1/C=N/O`, 1580 nM (active); that for `O=[N+]([O-])c1ccc(/C=N/n2c(COc3ccccc3)n[nH]c2=S)cc1`, 2820 nM (active).
Still for that read-out and setting: the result for `C[C@@]1(C(NC(=O)c2cccs2)c2ccc(-c3ccccc3)cc2)C[C@H]1C1CCCCC1` (stereo partly specified) reads “inactive”; that for `c1ccc(CNc2ncncc2-c2ccc3c(c2)OCO3)cc1`, 126 nM (active).
The same measure, in the same setting: as for `O=C(NCc1cccnc1)c1sc2cc(Cl)ccc2c1Cl`, the figure is 1000 nM (active).
Turning to `CNC(=O)c1sc(-c2cccnc2)nc1C`, the AC50 is 14100 nM (active).
`COc1ccccc1OCCCCCc1c(C)n[nH]c1C`: the half-maximal activity concentration (AC50) was 1780 nM (active).
The same measure, in the same setting: as for `O=C(Nc1ccccn1)c1ccco1`, the figure is 11200 nM (active); as for `Cc1ccc(S(=O)(=O)N2CCN(Cc3ccccc3C(F)(F)F)CC2)cc1`, “inactive”; as for `CCCC(=O)Nc1nc(-c2ccc3c(c2)CCN3S(C)(=O)=O)cs1`, “inactive”.
Take `Cc1nc(-c2cccnc2)sc1C(=O)Nc1ccc(Cl)cc1`: the half-maximal activity concentration (AC50) is 2510 nM (active).
The same measure, in the same setting: the result for `Cc1nc(-c2cccnc2)sc1C(=O)Nc1ccc(F)cc1F` reads 4470 nM (active); that for `COc1ccc(N2CCN(C(CNC(=O)C3CCCCC3)c3cccnc3)CC2)cc1` (stereo unspecified), “inactive”.

What is called AC50 is the concentration at which the activity in the assay is half-maximal.
